Among the data in paper PMC7862700, “An all-to-all approach to the identification of sequence-specific readers for epigenetic DNA modifications on cytosine” are binding signal values, retold here.

Holding throughout (test): DAPPL (digital affinity profiling via proximity ligation, sequencing); 10 mM Tris-HCl pH 7.5, 50 mM NaCl, 1 mM DTT, 4% glycerol, room temperature, 30 min; GST-TFs on glutathione beads, 16-mer random dsDNA library, 0.1% formaldehyde crosslink after washing; high values mean tight binding
Conditions in all cases: protein: recombinant; tags: N-terminal GST; dsDNA, one strand shown

In one assay the target is T1, FLI1 (Homo sapiens, UniProt Q01543 1-452).
T1 sequence: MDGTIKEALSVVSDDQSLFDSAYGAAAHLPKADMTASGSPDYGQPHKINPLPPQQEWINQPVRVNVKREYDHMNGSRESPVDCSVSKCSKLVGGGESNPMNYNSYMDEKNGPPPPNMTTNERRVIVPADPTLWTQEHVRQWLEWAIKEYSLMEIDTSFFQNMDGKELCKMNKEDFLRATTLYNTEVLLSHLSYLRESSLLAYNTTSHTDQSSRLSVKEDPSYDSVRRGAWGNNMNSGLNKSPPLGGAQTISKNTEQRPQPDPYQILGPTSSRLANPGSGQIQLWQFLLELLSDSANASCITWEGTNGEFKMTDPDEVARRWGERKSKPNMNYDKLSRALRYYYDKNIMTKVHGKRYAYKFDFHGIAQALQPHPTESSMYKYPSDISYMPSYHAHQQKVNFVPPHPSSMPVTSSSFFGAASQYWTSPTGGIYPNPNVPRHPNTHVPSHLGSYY
A digest of the protocol:
(§1)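 Human transcription factors were made in yeast as GST fusions, captured on glutathione beads and barcoded with DNA. With a tag-only sample included, the pool was incubated with 200 nmole of a random double-stranded 16-mer DNA library in Tris/NaCl/DTT/glycerol buffer at room temperature for 30 min, then crosslinked with 0.1% formaldehyde after washing, ligated by proximity, amplified and sequenced. For binding signal, each hexamer's read frequency for a factor is divided by its frequency for the tag-only sample.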

The next assay addresses T2, ELK1 (Homo sapiens, UniProt P19419 1-428).
T2 sequence: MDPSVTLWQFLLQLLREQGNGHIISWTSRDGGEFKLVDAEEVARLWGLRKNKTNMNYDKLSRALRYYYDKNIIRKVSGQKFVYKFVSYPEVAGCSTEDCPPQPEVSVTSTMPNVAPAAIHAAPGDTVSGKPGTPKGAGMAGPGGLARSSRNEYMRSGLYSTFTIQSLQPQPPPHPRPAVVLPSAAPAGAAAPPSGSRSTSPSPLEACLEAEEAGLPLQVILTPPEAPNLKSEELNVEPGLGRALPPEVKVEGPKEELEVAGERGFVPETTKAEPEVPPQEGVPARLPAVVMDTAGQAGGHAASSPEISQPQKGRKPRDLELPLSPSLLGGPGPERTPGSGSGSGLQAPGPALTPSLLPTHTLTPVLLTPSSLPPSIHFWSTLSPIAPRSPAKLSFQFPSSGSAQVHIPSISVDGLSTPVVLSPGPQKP
An outline of the steps: as §1

The target of another assay is T3, GABPA (Homo sapiens, UniProt Q06546 1-454).
T3 sequence: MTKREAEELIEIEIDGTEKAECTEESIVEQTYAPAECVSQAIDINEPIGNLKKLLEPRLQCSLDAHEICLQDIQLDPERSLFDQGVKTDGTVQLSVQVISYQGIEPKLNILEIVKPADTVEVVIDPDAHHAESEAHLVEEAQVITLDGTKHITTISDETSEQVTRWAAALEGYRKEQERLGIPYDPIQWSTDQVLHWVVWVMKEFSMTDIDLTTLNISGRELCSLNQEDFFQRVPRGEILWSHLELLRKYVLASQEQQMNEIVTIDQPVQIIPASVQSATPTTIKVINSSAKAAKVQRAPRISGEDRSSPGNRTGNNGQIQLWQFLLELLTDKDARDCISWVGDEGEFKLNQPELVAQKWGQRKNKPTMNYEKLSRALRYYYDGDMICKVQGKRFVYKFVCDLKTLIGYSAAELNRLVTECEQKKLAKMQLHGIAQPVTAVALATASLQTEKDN
A digest of the protocol: as §1

Another assay deals with T4, ERG (Homo sapiens, UniProt P11308 1-479).
T4 sequence: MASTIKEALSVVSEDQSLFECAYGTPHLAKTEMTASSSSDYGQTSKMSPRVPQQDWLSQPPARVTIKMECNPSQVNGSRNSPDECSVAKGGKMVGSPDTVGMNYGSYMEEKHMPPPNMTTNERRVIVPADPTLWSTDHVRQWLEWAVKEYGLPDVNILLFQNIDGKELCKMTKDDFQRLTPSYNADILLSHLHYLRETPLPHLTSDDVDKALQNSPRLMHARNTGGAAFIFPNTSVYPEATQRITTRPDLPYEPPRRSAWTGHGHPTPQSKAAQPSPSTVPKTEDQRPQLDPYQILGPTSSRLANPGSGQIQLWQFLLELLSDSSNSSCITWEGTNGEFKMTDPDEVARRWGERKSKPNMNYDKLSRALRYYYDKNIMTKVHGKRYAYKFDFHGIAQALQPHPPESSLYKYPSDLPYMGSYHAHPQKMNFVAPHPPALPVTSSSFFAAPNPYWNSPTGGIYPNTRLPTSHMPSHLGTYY
An outline of the steps:
as §1

For the next assay, the target named is ELF1 (Homo sapiens, UniProt P32519 1-619). An outline of the steps:
as §1

Another assay concerns the target T5, EHF (Homo sapiens, UniProt Q9NZC4 1-300).
T5 sequence: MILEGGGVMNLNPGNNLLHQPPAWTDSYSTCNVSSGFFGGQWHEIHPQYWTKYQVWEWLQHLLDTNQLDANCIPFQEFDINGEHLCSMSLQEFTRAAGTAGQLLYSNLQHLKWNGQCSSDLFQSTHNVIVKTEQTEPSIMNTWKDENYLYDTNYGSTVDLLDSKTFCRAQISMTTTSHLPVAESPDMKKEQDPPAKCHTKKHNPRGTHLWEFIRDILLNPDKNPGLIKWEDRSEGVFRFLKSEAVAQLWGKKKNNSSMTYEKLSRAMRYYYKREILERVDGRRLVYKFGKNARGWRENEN
A digest of the protocol:
as §1

The target of the next assay is ELF4 (Homo sapiens, UniProt Q99607 1-663). An outline of the steps: as §1
The target in the next assay is T6, ELK4 (Homo sapiens, UniProt P28324-2 1-405).
T6 sequence: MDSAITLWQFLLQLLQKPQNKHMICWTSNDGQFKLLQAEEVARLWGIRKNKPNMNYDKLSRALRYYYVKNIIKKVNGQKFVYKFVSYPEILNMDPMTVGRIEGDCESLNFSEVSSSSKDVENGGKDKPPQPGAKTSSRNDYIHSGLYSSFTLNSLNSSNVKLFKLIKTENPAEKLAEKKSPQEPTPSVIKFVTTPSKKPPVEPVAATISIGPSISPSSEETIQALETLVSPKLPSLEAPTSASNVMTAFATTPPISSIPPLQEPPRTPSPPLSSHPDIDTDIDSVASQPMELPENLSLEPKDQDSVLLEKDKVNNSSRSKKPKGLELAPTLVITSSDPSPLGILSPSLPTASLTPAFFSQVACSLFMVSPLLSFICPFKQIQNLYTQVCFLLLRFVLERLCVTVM
A digest of the protocol:
as §1

The next assay addresses T7, ETV2 (Homo sapiens, UniProt O00321 1-342).
T7 sequence: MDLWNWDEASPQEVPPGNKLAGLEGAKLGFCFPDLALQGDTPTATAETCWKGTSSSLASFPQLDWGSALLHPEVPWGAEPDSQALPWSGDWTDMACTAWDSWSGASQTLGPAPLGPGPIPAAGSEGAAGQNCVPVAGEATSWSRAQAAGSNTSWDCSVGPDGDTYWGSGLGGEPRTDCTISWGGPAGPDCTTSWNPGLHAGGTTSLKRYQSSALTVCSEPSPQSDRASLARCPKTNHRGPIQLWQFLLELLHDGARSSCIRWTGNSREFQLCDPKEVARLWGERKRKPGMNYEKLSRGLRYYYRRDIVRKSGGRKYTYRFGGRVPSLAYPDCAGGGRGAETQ
A digest of the protocol: as §1

The target of the next assay is ETV1 (Homo sapiens, UniProt P50549 1-477). An outline of the steps:
as §1

Another assay deals with T8, ERF (Homo sapiens, UniProt P50548 1-548).
T8 sequence: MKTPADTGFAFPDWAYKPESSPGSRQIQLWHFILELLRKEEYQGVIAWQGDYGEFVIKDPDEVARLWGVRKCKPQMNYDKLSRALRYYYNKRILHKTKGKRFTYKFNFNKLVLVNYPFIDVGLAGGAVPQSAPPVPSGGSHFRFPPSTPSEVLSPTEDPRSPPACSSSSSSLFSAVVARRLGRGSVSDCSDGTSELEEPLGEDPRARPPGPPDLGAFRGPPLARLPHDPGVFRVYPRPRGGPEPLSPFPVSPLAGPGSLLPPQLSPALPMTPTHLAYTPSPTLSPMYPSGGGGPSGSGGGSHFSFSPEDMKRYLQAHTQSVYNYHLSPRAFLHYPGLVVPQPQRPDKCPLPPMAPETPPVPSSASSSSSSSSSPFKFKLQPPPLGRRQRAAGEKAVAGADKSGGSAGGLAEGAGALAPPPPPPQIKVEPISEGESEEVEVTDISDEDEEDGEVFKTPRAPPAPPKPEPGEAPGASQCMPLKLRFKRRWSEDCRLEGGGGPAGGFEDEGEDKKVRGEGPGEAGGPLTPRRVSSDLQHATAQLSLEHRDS
A digest of the protocol: as §1

The target in another assay is T9, ETV3L (Homo sapiens, UniProt Q6ZN32 1-361).
T9 sequence: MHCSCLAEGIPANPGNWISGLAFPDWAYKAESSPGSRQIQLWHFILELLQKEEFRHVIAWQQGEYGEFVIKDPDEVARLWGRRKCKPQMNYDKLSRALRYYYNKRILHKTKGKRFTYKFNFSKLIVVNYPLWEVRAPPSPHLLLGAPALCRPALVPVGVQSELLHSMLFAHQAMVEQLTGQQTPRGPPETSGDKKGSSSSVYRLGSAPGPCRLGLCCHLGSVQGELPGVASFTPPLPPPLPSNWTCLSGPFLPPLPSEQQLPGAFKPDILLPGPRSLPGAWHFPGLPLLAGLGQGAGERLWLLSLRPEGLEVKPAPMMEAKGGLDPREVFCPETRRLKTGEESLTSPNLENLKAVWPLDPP
An outline of the steps: as §1

The next assay addresses T10, ETV7 (Homo sapiens, UniProt Q9Y603 1-341).
T10 sequence: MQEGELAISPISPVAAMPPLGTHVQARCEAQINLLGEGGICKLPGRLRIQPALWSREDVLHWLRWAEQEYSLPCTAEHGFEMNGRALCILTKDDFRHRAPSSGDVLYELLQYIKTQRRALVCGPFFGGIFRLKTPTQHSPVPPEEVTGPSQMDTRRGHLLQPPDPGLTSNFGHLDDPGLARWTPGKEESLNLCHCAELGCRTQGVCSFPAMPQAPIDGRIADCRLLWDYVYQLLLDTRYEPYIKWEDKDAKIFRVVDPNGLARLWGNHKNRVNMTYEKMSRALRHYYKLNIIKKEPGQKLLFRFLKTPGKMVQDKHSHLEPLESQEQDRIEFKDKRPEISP
A digest of the protocol: as §1

In a further assay the target is T11, ETV3 (Homo sapiens, UniProt P41162-2 1-143).
T11 sequence: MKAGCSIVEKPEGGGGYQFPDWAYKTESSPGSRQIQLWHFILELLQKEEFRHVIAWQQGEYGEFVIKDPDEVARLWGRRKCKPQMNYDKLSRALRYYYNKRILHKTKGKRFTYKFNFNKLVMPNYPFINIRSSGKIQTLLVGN
An outline of the steps:
as §1

A further assay deals with ETV6 (Homo sapiens, UniProt P41212 1-452). An outline of the steps:
as §1

The target of the next assay is T12, ELF3 (Homo sapiens, UniProt P78545 1-371).
T12 sequence: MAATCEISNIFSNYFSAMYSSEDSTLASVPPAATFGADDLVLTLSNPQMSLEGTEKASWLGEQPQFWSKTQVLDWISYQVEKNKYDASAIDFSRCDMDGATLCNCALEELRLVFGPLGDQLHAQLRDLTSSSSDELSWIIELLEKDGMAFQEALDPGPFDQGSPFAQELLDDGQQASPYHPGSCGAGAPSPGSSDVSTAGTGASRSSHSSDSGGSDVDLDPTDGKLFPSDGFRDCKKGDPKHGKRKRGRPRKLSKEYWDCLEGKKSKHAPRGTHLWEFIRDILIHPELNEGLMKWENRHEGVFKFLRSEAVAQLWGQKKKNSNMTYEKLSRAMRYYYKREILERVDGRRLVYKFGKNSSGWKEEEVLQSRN
A digest of the protocol:
as §1

ETV6, sequence (P41212 whole entry): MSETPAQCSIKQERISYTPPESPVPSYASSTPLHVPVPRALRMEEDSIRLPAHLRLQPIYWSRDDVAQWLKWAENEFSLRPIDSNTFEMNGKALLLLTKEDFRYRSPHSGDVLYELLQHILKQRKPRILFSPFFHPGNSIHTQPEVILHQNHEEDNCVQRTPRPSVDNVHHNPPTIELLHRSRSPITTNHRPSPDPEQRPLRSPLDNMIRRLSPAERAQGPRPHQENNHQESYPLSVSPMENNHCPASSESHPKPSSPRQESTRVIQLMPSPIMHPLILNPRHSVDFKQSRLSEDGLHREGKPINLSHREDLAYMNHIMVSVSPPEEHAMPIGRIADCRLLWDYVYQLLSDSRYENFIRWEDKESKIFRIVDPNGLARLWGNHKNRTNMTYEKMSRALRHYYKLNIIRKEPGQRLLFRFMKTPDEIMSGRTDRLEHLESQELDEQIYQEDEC
ELF1, sequence (P32519 whole entry): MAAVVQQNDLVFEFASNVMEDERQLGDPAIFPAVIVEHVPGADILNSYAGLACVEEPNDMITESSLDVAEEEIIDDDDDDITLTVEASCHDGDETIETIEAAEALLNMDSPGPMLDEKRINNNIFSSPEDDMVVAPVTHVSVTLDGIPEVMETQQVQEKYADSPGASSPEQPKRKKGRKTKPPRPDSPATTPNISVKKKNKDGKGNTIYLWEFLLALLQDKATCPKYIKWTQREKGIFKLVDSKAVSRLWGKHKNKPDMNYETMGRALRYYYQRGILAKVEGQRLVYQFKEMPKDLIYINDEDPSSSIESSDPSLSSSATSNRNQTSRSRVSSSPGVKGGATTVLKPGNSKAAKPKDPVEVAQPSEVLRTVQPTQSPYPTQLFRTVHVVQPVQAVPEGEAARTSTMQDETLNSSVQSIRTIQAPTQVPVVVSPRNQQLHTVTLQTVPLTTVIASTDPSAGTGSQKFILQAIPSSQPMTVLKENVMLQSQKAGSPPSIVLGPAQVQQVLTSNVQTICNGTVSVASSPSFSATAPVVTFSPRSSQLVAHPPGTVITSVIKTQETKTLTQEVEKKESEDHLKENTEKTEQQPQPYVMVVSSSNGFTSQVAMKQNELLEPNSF
ELF4, sequence (Q99607 whole entry): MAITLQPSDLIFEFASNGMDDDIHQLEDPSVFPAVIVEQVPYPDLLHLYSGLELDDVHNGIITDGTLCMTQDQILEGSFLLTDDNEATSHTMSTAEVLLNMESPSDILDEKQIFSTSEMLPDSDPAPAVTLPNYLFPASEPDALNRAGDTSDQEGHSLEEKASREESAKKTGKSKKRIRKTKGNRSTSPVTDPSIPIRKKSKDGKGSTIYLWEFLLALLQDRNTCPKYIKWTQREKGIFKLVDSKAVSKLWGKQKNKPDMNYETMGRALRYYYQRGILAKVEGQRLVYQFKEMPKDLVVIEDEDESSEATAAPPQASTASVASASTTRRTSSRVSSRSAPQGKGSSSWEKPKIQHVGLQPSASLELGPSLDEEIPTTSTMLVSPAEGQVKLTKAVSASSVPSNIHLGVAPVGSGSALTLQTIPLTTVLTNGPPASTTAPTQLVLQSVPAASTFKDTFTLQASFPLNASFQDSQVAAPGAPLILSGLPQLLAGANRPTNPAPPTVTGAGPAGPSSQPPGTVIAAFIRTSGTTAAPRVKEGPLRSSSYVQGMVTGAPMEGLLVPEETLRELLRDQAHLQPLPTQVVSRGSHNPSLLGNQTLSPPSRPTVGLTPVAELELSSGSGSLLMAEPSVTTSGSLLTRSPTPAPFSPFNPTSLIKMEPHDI
ETV1, sequence (P50549 whole entry): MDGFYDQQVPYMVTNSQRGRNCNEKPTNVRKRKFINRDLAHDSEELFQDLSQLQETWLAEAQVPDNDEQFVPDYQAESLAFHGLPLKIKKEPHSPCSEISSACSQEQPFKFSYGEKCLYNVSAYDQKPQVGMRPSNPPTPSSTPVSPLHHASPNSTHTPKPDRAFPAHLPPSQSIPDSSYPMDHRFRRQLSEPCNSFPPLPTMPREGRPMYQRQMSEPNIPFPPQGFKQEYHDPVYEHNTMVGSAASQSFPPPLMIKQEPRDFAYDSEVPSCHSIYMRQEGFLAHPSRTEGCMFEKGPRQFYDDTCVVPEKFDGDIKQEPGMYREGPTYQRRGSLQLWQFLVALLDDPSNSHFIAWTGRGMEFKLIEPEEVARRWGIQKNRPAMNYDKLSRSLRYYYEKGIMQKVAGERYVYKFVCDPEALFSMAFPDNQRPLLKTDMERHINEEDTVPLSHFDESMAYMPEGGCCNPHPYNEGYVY

For AGAACA, the binding signal was 1.06 fold enrichment (6-mer frequency, TF over GST control) in the assay with FLI1; 1.06 fold enrichment (6-mer frequency, TF over GST control) with ELK1; 1.11 fold enrichment (6-mer frequency, TF over GST control) with GABPA; 1.01 fold enrichment (6-mer frequency, TF over GST control) in the assay with ERG; 1.07 fold enrichment (6-mer frequency, TF over GST control) with ELF1; 1.02 fold enrichment (6-mer frequency, TF over GST control) with EHF. The binding signal is 1.06 fold enrichment (6-mer frequency, TF over GST control) in the assay with ELF4; 1.02 fold enrichment (6-mer frequency, TF over GST control) in the assay with ELK4; 1.03 fold enrichment (6-mer frequency, TF over GST control) with ETV2; 1.02 fold enrichment (6-mer frequency, TF over GST control) with ETV1; 1.07 fold enrichment (6-mer frequency, TF over GST control) with ERF; 1.01 fold enrichment (6-mer frequency, TF over GST control) with ETV3L. Moreover, the binding signal in the assay with ETV7 is 1.07 fold enrichment (6-mer frequency, TF over GST control); with ETV3, 1.07 fold enrichment (6-mer frequency, TF over GST control); in the assay with ETV6, 1.08 fold enrichment (6-mer frequency, TF over GST control).

Turning to TTGGAA, the binding signal with FLI1 is 1.01 fold enrichment (6-mer frequency, TF over GST control); in the assay with GABPA it was 1.03 fold enrichment (6-mer frequency, TF over GST control); in the assay with EHF it was 1.04 fold enrichment (6-mer frequency, TF over GST control); with ETV2, 1.02 fold enrichment (6-mer frequency, TF over GST control); in the assay with ELF3, 1.06 fold enrichment (6-mer frequency, TF over GST control); with ETV7 it was 1 fold enrichment (6-mer frequency, TF over GST control). Besides, the binding signal in the assay with ETV6 is 1.03 fold enrichment (6-mer frequency, TF over GST control).
